Screens deposited in PubChem BioAssay by The Scripps Research Institute Molecular Screening Center.
GPR151 ag = activators of human GPR151, primary screen, cell-based, PathHunter beta-arrestin, luminescence | G-protein coupled receptor 151 (Homo sapiens), Q8TDV0 | 650,000 tested, 1% active | activation, % at 11.2 µM | PathHunter beta-arrestin GPR151 cells; in the data active = activation above about 4.9%;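 note: 0% = median of compound wells and 100% = cells with positive control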
Target sequence (Q8TDV0 whole entry, looked up): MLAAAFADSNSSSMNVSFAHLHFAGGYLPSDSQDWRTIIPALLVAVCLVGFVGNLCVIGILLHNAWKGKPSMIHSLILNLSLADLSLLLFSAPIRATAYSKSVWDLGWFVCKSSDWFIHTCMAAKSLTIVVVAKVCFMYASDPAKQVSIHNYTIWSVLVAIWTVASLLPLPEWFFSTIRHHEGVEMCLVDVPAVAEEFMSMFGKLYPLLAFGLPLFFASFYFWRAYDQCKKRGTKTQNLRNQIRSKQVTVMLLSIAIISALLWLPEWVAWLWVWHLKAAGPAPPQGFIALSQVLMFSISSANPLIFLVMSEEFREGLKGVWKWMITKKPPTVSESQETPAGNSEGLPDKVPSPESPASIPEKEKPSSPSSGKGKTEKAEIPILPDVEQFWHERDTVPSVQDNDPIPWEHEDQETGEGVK
MITF primary = MITF inhibitors, primary screen, biochemical, AlphaScreen, human; Microphthalmia-associated transcription factor (Homo sapiens), O75030; AlphaScreen MITF homodimerization, bead proximity signal; inhibition, % at 2.6 µM; 650,000 tested, 0.91% active; in the data active = inhibition above about 50%;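 note: 0% = vehicle wells with protein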
TEAD-YAP block = TEAD-YAP interaction inhibition, primary screen, TEAD-YAP interaction inhibitor project, luminescence, HEK-TIYL cells | TEAD-Gal4/YAP UAS-luciferase luminescence | inhibition, % at 9.12 µM | 640,000 tested, 1.4% active; in the data active = inhibition above about 32%;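 note: 0% = median of test compound wells and 100% = reference inhibitor wells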
FBW7 act = FBW7 E3 ligase activators, primary screen, biochemical, AlphaScreen, human. AlphaScreen FBW7–phospho-cyclin E peptide binding, activator screen. normalized activity (activation), % at 26.1 µM. 650,000 tested, 0.13% active. AID 1259310, 2017; in the data active = normalized activity above about 1.9%;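 note: purified mutant Fbw7 with reduced substrate affinity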
MITF inh conf = MITF inhibitors, retest of hits, confirmation, biochemical, AlphaScreen, triplicate. inhibition, % at 2.6 µM. AlphaScreen MITF homodimerization, biotin/His-MITF beads. shares compounds with MITF primary. 4,700 tested, 16% active;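 active = inhibition above a cutoff derived from the DMSO control wells, cut at about 28% in these data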;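 note: 0% = MITF dimer wells with DMSO only; inhibitors lower the bead chemiluminescence by keeping MITF from dimerizing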
AS interf DR = AlphaScreen optical interference compounds, dose response, counter-screen, biochemical, HTS | AID 1259373, 2018 | shares compounds with MITF primary | IC50, µM | 480 tested, 6% active | AlphaScreen optical interference counterscreen, cell-free; call rule not given here
AlphaScreen intf2 = AlphaScreen optical interference compounds, counter-screen for MITF inhibitor project, biochemical, triplicate; shares compounds with MITF primary; LysRS AlphaScreen counterscreen, signal interference; inhibition, % at 2.6 µM; 4,700 tested, 7.6% active; AID 1259376, 2018;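 active = inhibition above a cutoff derived from the DMSO control wells, cut at about 30% in these data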
The depositor's hits bear a star; / = no result given. Sampled rows, rich in hits. Any-hit rate of the full collection: about 3.4%.

SMILES	GPR151 ag	MITF primary	TEAD-YAP block	FBW7 act	MITF inh conf	AlphaScreen intf2	others
Cc1ccc2cc(CN(C(=O)Nc3ccccc3F)C3CCCC3)c3nnnn3c2c1	-1	-3	-20	0	/	/
Cc1cc2ncn(C(=O)c3c(-c4ccccc4)noc3C)c2cc1C	1	2	11	0	/	/
CC(C)c1ccc(OCC(=O)N/N=C/c2cccc([N+](=O)[O-])c2)cc1	0	1	0	0	/	/
COc1ccc(C2C(C(=O)Nc3ccc(C)cc3)=C(C)Nc3ncnn32)cc1OC (configuration not stated)	1	69*	-11	0	7	12
c1ccc(Oc2cccc(CN3CCN(Cc4ccccn4)CC3)c2)cc1	-1	75*	2	0	-5	5
COc1cc(OC)c(OC)cc1CN1CCN(Cc2cccc(Br)c2)CC1	1	73*	13	0	11	22
O=C1C(N2CCCCC2)=C(N2CCOCC2)C(=O)c2ccccc21	0	5	10	0	/	/
COc1ccccc1CC(=O)Nc1cnn(CC(=O)N(C)Cc2ccc(C)cc2)c1	1	13	11	0	/	/
COc1cc(-c2cn[nH]c2)ccc1NC(=S)C1COc2ccccc2O1 (configuration not stated)	1	11	-22	0	/	/
O=C(/C=C/c1ccco1)ON1C(=O)c2ccccc2C1=O	0	56*	-3	0	35*	1	AS interf DR=>6.5
CC(C)COc1ccc(C(=O)NCCC(=O)O)cc1	1	22	8	0	/	/
COCCNC(=O)N1CCN(Cc2nc3ccccc3n2C)CC1	0	78*	5	0	8	20
Cc1noc(C)c1C(=O)NC1=NCCS1	-1	57*	-2	0	6	8
COc1ccc(OC)c(NC(=O)c2ccc(Cl)cc2Cl)c1	0	9	-8	0	/	/
COCc1c(C(=O)N/N=C\c2cccc([N+](=O)[O-])c2)nnn1-c1nonc1N	4	4	-1	0	/	/
O=C(c1nc2sccn2c1CN1CCCCC1CO)N1CCCC1 (configuration not stated)	-1	9	8	0	/	/
O=C(O)c1ccc(CNC(=O)c2cocc2C(=O)O)o1	-1	55*	-4	0	38*	7	AS interf DR=>7.3
COc1ccc(CCNc2cc(N3CCc4ccccc4C3)nc(N)n2)cc1	2	10	-2	0	/	/
CCc1ccc(CN2CCN(C(=O)c3ccco3)CC2)cc1	1	51*	-18	0	5	10
CCCS(=O)(=O)N1CCN(C(C)CC)CC1 (configuration not stated)	2	52*	-3	0	-3	13
CCCCCC(=O)CC[C@@H]1[C@@H](C/C=C\CCCC(=O)O)[C@@H](O)C[C@@H]1O	-2	56*	/	/	0	12
Cc1cc(Br)ccc1NCc1ccccn1	0	67*	-12	0	-4	8
O=C1CCCN1CCCNc1nc(NCCN2CCOCC2)nc2c1ncn2-c1ccsc1	-1	-2	18	0	/	/
O=C(N/N=C\c1cccc([N+](=O)[O-])c1)c1ccc(O)cc1	-1	-24	2	0	/	/
CCn1c(/C=C2\C(=O)Nc3ccc(C)cc32)nc2ccccc2c1=O	1	4	16	1	/	/
O=C(N/N=C/c1cc(O)ccc1Br)c1ccncc1	0	114*	77*	1	120*	100*
CC12CNCC(C)(CN(Cc3ccccc3)C1)C2=O	-1	1	6	0	/	/
CC(O)C(=O)N/N=C/C=C/c1ccc([N+](=O)[O-])o1 (configuration not stated)	3	55*	0	-1	71*	2	AS interf DR=>7.2
